Holding throughout (assay): PBM binding z-score (relative to random genomic background probes); higher = stronger binding; sequences stand for … in GC…GCGATTGACAGCGTAGAATGAAGG
Experiment [1] has as its system PPARg:RXRa DBDmut IVT, anti-RXR (DBD mutation: RXRa K156A/R161A, NR concentration 270 nM, RXRa partner concentration 90 nM). Put shortly: (§1)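 Custom Agilent 4×180K protein-binding microarrays carried double-stranded probes. Their 34-nt variable regions held direct-repeat seeds, single-nucleotide variants, half-site ablations and random human genomic background sequences. Arrays were incubated 1 h with ligand-free nuclear receptor dimers in PBS pH 7.4, 2% milk, 0.02% Triton X-100, 1 mM DTT, 0.2 mg/mL BSA and 0.4 mg/ml salmon testes DNA. Antibodies against each partner (one per run) detected binding, and scanned fluorescence was regression-normalized. Binding z-scores use random background probes as reference.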

Experiment [2] relates to PPARg:RXRa IVT, anti-PPARg (NR concentration 270 nM, RXRa partner concentration 90 nM). The essentials:
as §1

Experiment [3] concerns PPARg DBDmut:RXRa IVT, anti-PPARg (DBD mutation: PPARg1 K132A/R137A, NR concentration 270 nM, RXRa partner concentration 90 nM). The essentials:
as §1

Experiment [4] deals with PPARg DBDmut IVT, anti-PPARg (DBD mutation: PPARg1 K132A/R137A, NR concentration 270 nM). The essentials: as §1
The test system of experiment [5] is PPARg homodimer (NR concentration 180 nM). Put shortly:
as §1

For experiment [6], the system named is PXR:RXRa (NR concentration 270 nM, RXRa partner concentration 90 nM). The essentials:
as §1

Experiment [7] concerns PXR homodimer (NR concentration 270 nM). The essentials: as §1
Experiment [8] deals with RARa:RXR (NR concentration 270 nM, RXRa partner concentration 90 nM). The essentials: as §1
In experiment [9] the test system is RARa homodimer (NR concentration 270 nM). Put shortly:
as §1

In experiment [10] the test system is RARb:RXRa (NR concentration 270 nM, RXRa partner concentration 90 nM). Put shortly: as §1
Experiment [11] concerns RARb homodimer (NR concentration 270 nM). The essentials:
as §1

In experiment [12] the test system is RARg:RXRa (NR concentration 270 nM, RXRa partner concentration 90 nM). The essentials:
as §1

Experiment [13] concerns RARg homodimer (NR concentration 270 nM). Put shortly: as §1
Experiment [14] has as its system RXRa DBDmut IVT, anti-RXR (DBD mutation: RXRa K156A/R161A, NR concentration 90 nM). Put shortly:
as §1

In experiment [15] the test system is RXRa homodimer (NR concentration 180 nM). The essentials:
as §1

Experiment [16] has as its system THRa:RXRa (NR concentration 90 nM, RXRa partner concentration 90 nM). The essentials: as §1
Experiment [17] deals with THRa homodimer (NR concentration 90 nM). The essentials: as §1
Experiment [18] has as its system VDR homodimer (NR concentration 270 nM). The essentials:
as §1

For the sequence GCGACTGGGGCAAAGCAGGTTAGCATAAGGTTGG, the PBM binding z-score in [1] was 4.21; in experiment [2], 3.26; in [3], -0.633; in experiment [4], -1.6; in experiment [5], -0.037; in [6], -0.216. In addition, the PBM binding z-score in experiment [7] is -0.676; in experiment [8], 0.00756; in experiment [9] it was -0.55; in experiment [10], 0.773; in experiment [11] it was 0.654; in experiment [12] it was 0.256. Moreover, the PBM binding z-score is 0.429 in [13]; -0.341 in [14]; 0.0651 in experiment [15]; 2.28 in experiment [16]; -0.225 in experiment [17]; -0.542 in experiment [18].
Take CCTGTTAGGTCATGGTCAGCTAATCTACAGTATG: the PBM binding z-score in experiment [1] stood at 3.41; in experiment [2], 2.86; in experiment [3], 0.756; in [4], 1.29; in experiment [5] it was 2.12; in experiment [6], 1.77. Further, the PBM binding z-score in experiment [7] came out at 0.504; in experiment [8], 2.9; in [9], 0.828; in experiment [10], 4.16; in experiment [11], 3.36; in experiment [12], 4.05. The PBM binding z-score in experiment [13] came out at 4.61; in experiment [14], 2; in experiment [15], 2.89; in [16] it was 3.73; in [17], 2.91; in [18], 0.791.
For the sequence TCTCGGAGGACACGTAGGTCAGAGCTTTCCAGAG, the PBM binding z-score in experiment [1] is 1.13; in [2] it was 0.761; in experiment [3], -0.418; in experiment [4], -1.11; in [5], 0.0512; in experiment [6] it was 0.765. The PBM binding z-score is -0.00599 in experiment [7]; 0.992 in experiment [8]; -0.463 in [9]; 2.54 in experiment [10]; 2.65 in experiment [11]; 2.17 in [12]. The PBM binding z-score in experiment [13] was 2.67; in experiment [14] it was 0.656; in experiment [15] it was 1.04; in experiment [16] it was 2.44; in experiment [17] it was 0.686; in experiment [18] it was 0.567.
For the sequence TCTCGGAGGACACGAAAGGTCAGAGGTCGACATC, the PBM binding z-score in experiment [1] is 1.89; in [2] it was 2.44; in [3] it was -0.583; in experiment [4], -0.569; in experiment [5], 2.83; in experiment [6], 5.34. Besides, the PBM binding z-score in experiment [7] was 0.827; in experiment [8], 6.51; in [9] it was 1.05; in experiment [10] it was 4.57; in experiment [11], 5.07; in [12] it was 5.51. For the same sequence, the PBM binding z-score was determined as 5.38 in experiment [13]; 1.21 in [14]; 6.06 in [15]; 3.99 in [16]; 1.69 in experiment [17]; 2.12 in experiment [18].
Regarding CGTCAAAGTTCAAGGTAACCTAACAGAAAGCAGC, the PBM binding z-score in [1] is 0.978; in experiment [2], 2.67; in experiment [3], 0.466; in experiment [4] it was 0.361; in experiment [5], 2.09; in [6] it was 4.03. Also, the PBM binding z-score in [7] was determined as 2.12; in experiment [8] it was 3.26; in experiment [9] it was 1.18; in experiment [10], 5.37; in experiment [11], 4.17; in experiment [12], 5.43. Also, the PBM binding z-score in experiment [13] was determined as 6.2; in [14], 4.3; in experiment [15], 4.71; in [16], 3.19; in experiment [17] it was 1.38; in experiment [18], 2.84.
Take AGAACGGGGGCAATGAGTTGATAGCACGGGTGGC: the PBM binding z-score was determined as 4.36 in experiment [1]; 5.56 in experiment [2]; 9.77 in [3]; 9.9 in experiment [4]; 1.96 in [5]; 3.74 in experiment [6]. Further, the PBM binding z-score was 6.38 in [7]; 2.68 in experiment [8]; 1.18 in [9]; 3.02 in experiment [10]; 1.83 in [11]; 2.87 in [12]. In addition, the PBM binding z-score in experiment [13] is 2.43; in [14], 3.17; in experiment [15], 2.3; in [16], 2.45; in [17], 1.33; in experiment [18], 5.08.
Take CCTCAGAGGACAGAAGGTCAGAGCTGTCCGCTTT: the PBM binding z-score in [1] was 0.0276; in experiment [2], 0.424; in [3] it was -0.801; in experiment [4] it was -2.11; in experiment [5], 1.69; in [6], 1.66. Further, the PBM binding z-score in experiment [7] is -0.179; in experiment [8], 2.01; in [9] it was 0.177; in [10] it was 3.41; in experiment [11], 3.51; in [12] it was 3.95. In addition, the PBM binding z-score in [13] was 3.91; in [14], 0.625; in experiment [15], 2.1; in [16], 1.95; in experiment [17] it was -0.0422; in experiment [18], 0.12.
For GCTATTTGGTCAGTAAAAGGTCACACACCGGTCG, the PBM binding z-score in [1] is 1.19; in experiment [2], 3.03; in experiment [3] it was 0.901; in experiment [4], 1.1; in [5] it was 3.8; in [6] it was 5.12. Also, the PBM binding z-score in experiment [7] came out at 1.46; in experiment [8], 5.67; in experiment [9] it was 2.38; in experiment [10], 4.45; in experiment [11], 5.41; in experiment [12] it was 5.36. Further, the PBM binding z-score in experiment [13] came out at 4.76; in experiment [14], 0.964; in experiment [15], 5.44; in [16] it was 3.91; in experiment [17], 2.43; in experiment [18], 2.

These data come from the supplement of paper PMC6555819.
